Records with an inconclusive call do not appear. Where a call stands in place of a potency, no number is given. Activity calls are given as the source filed them. Calls come from the whole dose curve; as a rule, active = well fitted antagonist curve with a large enough effect in the main read-out, with a control signal flat; inconclusive = small, poorly fitted or top-dose-only effect; inactive = no such curve, though single readings can be large or run the other way.
molecular target: Neuropeptide S receptor (Homo sapiens) (UniProt Q6W5P4); test: Confirmation Concentration-Response Assay for Antagonists of the Neuropeptide S Receptor: Calcium Signal Transduction; conditions: CHO-NPSR cells, NPS-induced calcium flux, FDSS; series mostly up to 19.3 µM
Procedure, shortened: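 CHO cells stably expressing human NPSR, loaded with calcium dye; compounds added, then stimulated with NPS (60 nM in stimulation reagent). Fluorescence (Ex 480, Em 520–560 nm) recorded kinetically on FDSS; AC50 from Hill fit.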

Sequence of Neuropeptide S receptor (Homo sapiens) (Q6W5P4 whole entry, looked up): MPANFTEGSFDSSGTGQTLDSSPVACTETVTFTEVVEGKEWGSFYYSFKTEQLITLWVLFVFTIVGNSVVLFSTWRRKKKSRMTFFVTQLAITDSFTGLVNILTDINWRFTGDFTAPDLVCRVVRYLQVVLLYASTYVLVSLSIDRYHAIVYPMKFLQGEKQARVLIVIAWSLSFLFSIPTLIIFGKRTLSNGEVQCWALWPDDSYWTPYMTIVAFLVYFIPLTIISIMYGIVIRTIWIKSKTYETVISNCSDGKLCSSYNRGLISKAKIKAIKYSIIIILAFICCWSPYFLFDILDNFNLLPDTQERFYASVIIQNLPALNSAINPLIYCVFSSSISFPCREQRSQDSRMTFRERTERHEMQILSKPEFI

Structure (SMILES)	Potency
O=C(O)C1CCN(c2nc(-c3ccccc3)nc3c2oc2ccccc23)CC1	inactive
CN(CC(=O)NCc1ccc(F)cc1)S(=O)(=O)c1cccc2nsnc12	inactive
COc1ccc(N=C2S/C(=C\c3ccc(N4CCOCC4)o3)C(=O)N2CCc2c[nH]c3ccccc23)cc1	2.24 µM (active)
CCn1cc(C(=O)NCC2CCCO2)c(=O)c2cc(S(=O)(=O)N3CCCCCC3)ccc21 (stereo unspecified)	inactive
CC(=O)n1nc2nc(C)cc(C)c2c1N	inactive
C(=N\Nc1nc(-c2ccccn2)nc2ccccc12)/c1ccccc1	inactive
C/C(=N\NC(=S)NC1CCCCC1)c1c(F)cccc1F	inactive
O=C1CC(NCc2ccncc2)C(=O)N1c1ccccc1 (stereo unspecified)	inactive
CC1CCCCN1S(=O)(=O)c1ccc(C(=O)Nc2sccc2C(N)=O)cc1 (stereo unspecified)	12.6 µM (active)
O=C(NCCCN1CCOCC1)c1cc2c(=O)[nH]c3ccccc3c2s1	inactive
COc1ccc(C(=O)N(Cc2ccco2)Cc2cccs2)c(O)c1	inactive
Oc1ccc(N=Nc2nccs2)c(O)c1	inactive
Cc1ccc(Cn2cc(SCC(=O)Nc3nccs3)c3ccccc32)cc1	inactive
CC1(C)Cc2c(c(N3CCOCC3)nc3sc4c(NCC5CCCO5)nnnc4c23)CS1 (stereo unspecified)	inactive
COC(=O)c1ccc(C(=O)OC)c(NC(=O)CSc2cccc[n+]2[O-])c1	inactive
COc1ccc(OC)c(C2C(C(=O)Nc3nc4ccccc4s3)=C(C)NC3=C2C(=O)CCC3)c1 (stereo unspecified)	2.82 µM (active)

Structure (SMILES)	Potency
S=C(Nc1ccccc1)Nc1nccs1	inactive
C(=C\c1ccccc1)/C=N/N1CCN(c2ccccn2)CC1	inactive
CN(Cc1cc(=O)[nH]c2ccccc12)C(=O)c1ccccc1	inactive
CCC(Sc1ccc2nnc(-c3cccnc3)n2n1)C(=O)O (stereo unspecified)	inactive
O=C(O)CCCCCNc1nc(=S)[nH]c2ccccc12	inactive
O=C(/C(=C/c1ccc(Cl)cc1)c1nc2ccccc2[nH]1)c1cccs1	8.91 µM (active)
CC(C)Cc1nc(N2CCN(C(=O)c3ccccc3)CC2)c(C#N)c2c1CCC2	inactive
Nc1ccc(-c2nc3c(Cl)cc(N)cc3[nH]2)cc1	inactive
Cn1c(C(=O)NCCN2CCc3ccccc3C2)cc2c(=O)[nH]c3ccccc3c21	inactive
N=C1c2ccccc2CN1c1ccc(N2CCOCC2)c(S(=O)(=O)Nc2ccc(Cl)cc2)c1	1.41 µM (active)
Cc1ccc(S(=O)(=O)Nc2cccc3ncccc23)s1	3.16 µM (active)
CC1(C)O[C@@H]2C[C@H]3[C@@H]4C[C@H](F)C5=CC(=O)CC[C@]5(C)[C@H]4[C@@H](O)C[C@]3(C)[C@]2(C(=O)CO)O1	inactive
CCOC(=O)C1CCCN(c2ncnc3c2oc2ccccc23)C1 (stereo unspecified)	12.6 µM (active)
CN(C)C(=O)Oc1cccc([N+](C)(C)C)c1	inactive
CCC(C)(C)NC(=O)Cc1ccc(C)cc1	inactive
